KDM5B inh – KDM5B demethylase inhibition | Q9UGL1 | KDM5B demethylase, FDH-coupled NADH fluorescence (FDH is formaldehyde dehydrogenase) | Potency, µM (highest dose often 57.7 µM), hits mostly inhibitors | hit rate 2.6% among 220,000 | AID 1347165; active means well fitted inhibition curve with a large enough effect; further: 0% is about no effect; nearly all actives have a fitted effect of over 70% in size
Target sequence (Q9UGL1 whole entry, looked up): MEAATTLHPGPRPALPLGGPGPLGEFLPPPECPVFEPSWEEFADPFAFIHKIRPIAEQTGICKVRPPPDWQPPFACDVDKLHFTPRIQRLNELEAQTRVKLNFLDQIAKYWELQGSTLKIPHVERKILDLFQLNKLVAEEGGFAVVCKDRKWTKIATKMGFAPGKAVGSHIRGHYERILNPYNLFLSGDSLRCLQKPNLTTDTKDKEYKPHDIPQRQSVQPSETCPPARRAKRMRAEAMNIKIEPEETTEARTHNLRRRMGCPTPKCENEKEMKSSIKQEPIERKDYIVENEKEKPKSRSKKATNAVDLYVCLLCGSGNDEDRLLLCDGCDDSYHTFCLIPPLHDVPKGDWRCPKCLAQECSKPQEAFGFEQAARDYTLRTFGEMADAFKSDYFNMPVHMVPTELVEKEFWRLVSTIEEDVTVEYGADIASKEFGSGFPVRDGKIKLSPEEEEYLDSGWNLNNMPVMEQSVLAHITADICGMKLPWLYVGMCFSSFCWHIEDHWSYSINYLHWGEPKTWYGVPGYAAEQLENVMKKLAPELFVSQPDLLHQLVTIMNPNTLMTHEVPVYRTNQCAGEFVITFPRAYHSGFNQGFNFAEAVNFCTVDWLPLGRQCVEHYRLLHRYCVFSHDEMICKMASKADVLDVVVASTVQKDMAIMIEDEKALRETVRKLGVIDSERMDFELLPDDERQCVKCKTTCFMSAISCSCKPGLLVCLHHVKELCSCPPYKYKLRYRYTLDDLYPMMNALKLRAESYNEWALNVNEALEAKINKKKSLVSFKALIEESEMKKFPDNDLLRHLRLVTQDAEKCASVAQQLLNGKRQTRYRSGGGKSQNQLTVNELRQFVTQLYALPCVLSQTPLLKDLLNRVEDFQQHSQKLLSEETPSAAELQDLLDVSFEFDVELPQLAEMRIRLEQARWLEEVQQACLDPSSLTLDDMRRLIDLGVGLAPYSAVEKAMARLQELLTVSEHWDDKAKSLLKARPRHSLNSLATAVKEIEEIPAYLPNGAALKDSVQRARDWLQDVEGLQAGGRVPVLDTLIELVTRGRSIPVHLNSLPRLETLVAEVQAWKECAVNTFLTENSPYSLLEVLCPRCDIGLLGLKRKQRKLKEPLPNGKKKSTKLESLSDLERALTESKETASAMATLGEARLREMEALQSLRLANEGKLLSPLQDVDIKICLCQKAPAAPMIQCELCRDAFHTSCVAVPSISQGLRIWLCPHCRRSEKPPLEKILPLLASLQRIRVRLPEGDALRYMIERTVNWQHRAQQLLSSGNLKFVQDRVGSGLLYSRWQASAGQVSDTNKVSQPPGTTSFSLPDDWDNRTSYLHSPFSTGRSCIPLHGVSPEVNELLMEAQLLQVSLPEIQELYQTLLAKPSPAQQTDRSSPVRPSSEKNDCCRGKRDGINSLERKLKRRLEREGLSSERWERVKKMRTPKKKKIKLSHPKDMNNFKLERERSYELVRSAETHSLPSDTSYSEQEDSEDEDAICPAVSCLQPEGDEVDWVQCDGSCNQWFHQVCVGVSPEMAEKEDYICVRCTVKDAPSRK
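Inhibition is measured as reduced NADH fluorescence generation from FDH coupling to formaldehyde release. Truncated KDM5BΔAP at 200 nM final acts on H3K4me3 peptide (12.5 µM in substrate mix) in pH 7.5 HEPES buffer with Tween-20, 30 min, room temperature.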
An asterisk follows results filed as active; i = inactive. This excerpt belongs to a sample that is enriched for hits. Potency means the concentration at half of the fitted maximal effect.

SMILES	KDM5B inh
CC(C)(C)NC(=O)COC(=O)c1n[nH]c(=O)c2ccccc12	i
Cc1noc(-c2cccn3c(CNC(=O)c4ccoc4)nnc23)n1	28µM*
COCCNC(=O)c1cc(C2CC2)nc2onc(C3CCCN3)c12 (stereo not given)	56µM*
CC(C)(C)C(=O)/C(C#N)=C/c1ccccc1OCc1ccccc1Cl	i
Cn1c(=O)c2c(ncn2CCC(=O)NC(C)(C)C)n(C)c1=O	i
CCN(CC)S(=O)(=O)c1ccc(Cl)c2ccccc12	i
O=[S+]1([O-])NCC2(CCN(Cc3cccnc3)CC2)Oc2ncccc21	i
Clc1ccc(CSc2c[nH]c3ccccc23)cc1	i
CSc1cccc(Nc2nc(N)c(C(=O)c3ccccc3F)s2)c1	i
CCCOC(=O)c1c(NC(=O)c2nc3nc(C)cc(C(F)F)n3n2)sc2c1CCCC2	i
CCOC(=O)c1c(NC(=O)N2CCN(CC)CC2)sc(C)c1C	i
c1cncc(-c2cnc3n[nH]c(-c4ccc5c(c4)OCO5)c3n2)c1	i
CC(C)Oc1ccc(C(=O)Oc2ccc(C#N)cc2)cc1	i
COc1ccc(N2C(=O)CSC23CCN(C(=O)c2cccc(OC)c2)CC3)cc1	i
CC(C)OCCCNc1nc2c([S+](=O)([O-])c3cccnc3)nnn2c2ccccc12	i
O=C(Nc1ccc(Cl)cc1)N1CCN(c2nc3ncccc3o2)CC1	i
CCOC(=O)CN(CC1CC1)C(=O)Cc1ccc(C)s1	i
COc1cc(-c2ccc(-c3nc(CC(C)C)no3)cn2)cc(OC)c1OC	i
COc1ccc(-c2cc(C(=O)NCC3CCCO3)c3cc(C)ccc3n2)cc1 (stereo not given)	i
CSCCC(NC(=O)Cc1ccc2c(c1)CCCC2)c1nc2ccccc2[nH]1 (stereo not given)	i
CCN(c1ccc(-c2csc(Cc3ccccc3)n2)cc1)S(C)(=O)=O	i
O=C(O)C1CCc2nnc(C3CCCN([S+](=O)([O-])c4ccccc4)C3)n21 (stereo not given)	56µM*
CC(=O)N1CCCC(CNc2nccc(-c3c(C)nn(C)c3C)n2)C1 (stereo not given)	28µM*
CSc1nc(C)c(CCC(=O)NC(C)c2ccc(F)c(F)c2)c(C)n1 (stereo not given)	i
Cn1c(C(=O)NC2CCN(C3CC3)C2)cc2ccccc21 (stereo not given)	i
SMILES	KDM5B inh
CCCn1cc(-c2ccncc2)cc1C(=O)NCc1cccc(F)c1	25µM*
CCn1cnc2c1c(=O)n(CC(=O)NCC(C)(C)N1CCOCC1)c(=O)n2Cc1ccccc1	i
COc1nc2nc(CCc3ccccc3)n(C)c2cc1-c1ccnn1C	40µM*
Cc1ccc(N2CCN(c3nc4ccccc4n4nnnc34)CC2)c(C)c1	i
O=C(NCCc1nc(-c2cccnc2)n[nH]1)C1NCCc2[nH]cnc21 (stereo not given)	7.9µM*
COCC(=O)Nc1ccc(-c2c(-c3ccccc3OC)nn(-c3ccc(C)cc3)c2OC(C)=O)cc1	22µM*
CC(=O)NCCC(=O)N1Cc2ccccc2CC2(CCCCN2CC2CCNCC2)C1 (stereo not given)	i
CN1C[C@@H]2CC[C@H](CC1=O)N2C(=O)c1cnn2cc(CCO)cnc12	32µM*
COc1cccc(Nc2ncc(C#N)c(N)n2)c1	i
CCC(NC(=O)c1cc(COc2ccccc2F)[nH]n1)c1ccncc1 (stereo not given)	i
Cn1nc(C(=O)NCc2ccc(CN3CCCC3)cc2)c2ccccc2c1=O	i
CCCOc1cccc(C2c3c(-c4c(C)cc(C)cc4O)n[nH]c3C(=O)N2CCO)c1 (stereo not given)	i
CCCCN(C(=O)c1cc(Cl)nc2ccccc12)c1c(N)n(CC(C)C)c(=O)[nH]c1=O	i
CC(=O)c1ccc(OCc2ccc(C(N)=O)cc2)cc1	i
COc1ccc(-c2nc(Cn3c(-c4cccc(Cl)c4)nc(C)c(CCO)c3=O)c(C)o2)cc1	28µM*
CCOc1cc(/C=C/c2ccc3cccc(OC(C)=O)c3n2)ccc1OC(C)=O	i
c1ccc(NC2(c3nnnn3-c3ccccc3)CCCCC2)cc1	i
O=C1Nc2ccc(-c3ccc(F)cc3F)cc2C(=O)N2C[C@H](O)C[C@@H]12	i
COc1ccc(C(=O)N[C@H]2CC[C@]3(C)CCC([C@H](C)C(=O)N4CCCC4)[C@H](O)[C@H]3[C@@H]2C)cc1 (stereo not given in full)	i
O=C(Nc1ccc(Br)cc1)N1CCc2ccccc2C1	i
Cc1nn(CCC(=O)Nc2ccccc2Cl)c(=O)c(C#N)c1C	i
O=C(O)CCCC[C@@H]1SC[C@@H](NC(=O)c2ccccc2)[C@@H]1O	i
O=S(=O)(NC1=NCN(Cc2cccnc2)CN1)c1ccccc1	i
CCCn1nc(C(=O)Nc2nc3ccc(OCC)cc3s2)c2ccccc2c1=O	i
COC(=O)c1cccc(NC(=O)NCc2c(-n3cccc3)sc3c2CCN(C)C3)c1	i
SMILES	KDM5B inh
CCOc1ccc(-c2cc3c(=O)n(CCNC(=O)c4cccc(Cl)c4)ccn3n2)cc1	i
Cc1c(C(=O)O)oc2ccc(S(=O)(=O)Nc3ccccc3)cc12	i
Cc1cc(C)c([S+](=O)([O-])c2nnn3c2nc(NC2CC2)c2ccccc23)c(C)c1	i
C[C@@H]1CN(C(=O)c2ccc3c(c2)NC(C)(CCCCc2ccccc2)CO3)C[C@H](C)O1 (stereo not given in full)	35µM*
Cc1cc(C)cc(NC(=S)NC2CCCC(C)C2C)c1 (stereo not given)	i
Cc1ccccc1S(=O)(=O)N1CCCC(CCC(=O)O)C1 (stereo not given)	i
CCc1cc(C(c2ccc(F)cc2)N2CCN(CC)CC2)c(NC(=O)c2ccco2)s1 (stereo not given)	i
Cc1cc(F)ccc1NC(=O)c1ccc2c(c1)n(Cc1cccc(F)c1)c(=O)c1ccnn12	i
COc1cccc(Nc2ncc(-c3ccccc3)c3c2OCC3)c1	20µM*
COC(=O)c1c(C)[nH]c(C(=O)C(C)OC(=O)c2c(F)cccc2F)c1C (stereo not given)	i
CCOc1ccccc1N(CC(=O)N1CCN(C)CC1)S(=O)(=O)c1ccc(Cl)cc1	i
CCCC(NC(N)=O)C(=O)N1CCN(S(=O)(=O)c2ccc(OC)cc2)CC1 (stereo not given)	i
O=C(c1cccc2[nH]ccc12)N1CCC(n2cc(-c3nc(-c4ccccc4)no3)nn2)C1 (stereo not given)	25µM*
Cc1ccc(C(=O)OCC(=O)c2cc(C)n(Cc3ccccc3)c2C)o1	i
Cc1ccc(OCC(O)CNc2nc(C)nc3c2c(C)nn3C)c(C)c1 (stereo not given)	i
Cn1cc(S(=O)(=O)N2CCCCC2)cc1C(=O)N1CCN(c2ccccc2F)CC1	i
COc1ccc(CNC(=O)CSc2nc(-c3ccc4c(c3)OCO4)ccc2C#N)cc1OC	i
CCOc1ccc(NC(=O)Cn2ccn3nc(-c4ccc(OC)c(OC)c4)cc3c2=O)cc1	i
CCc1cc(C(=O)N/N=C/c2ccncc2)cs1	i
CCn1ccc(C(=O)N2c3ccccc3CC2c2nc(C(C)C)no2)n1 (stereo not given)	25µM*
O=C(NCCN1CCCCC1)c1ccc(-c2ccc(N3CCSCC3)nc2)cc1	28µM*
Cc1cc(C)nc(NC(c2ccccn2)c2cc(C)sc2NC(=O)c2ccco2)n1 (stereo not given)	i
O=C(Nc1nn(Cc2ccccc2)c2cccc(N3CCOCC3)c12)c1ccncc1	i
CCc1ccc(NC(=O)Nc2c(N3CCCC3)c3ccccc3oc2=O)cc1	i
CCC(CC)NC(=O)N1CCN(S(=O)(=O)c2ccccc2C#N)CC1	i
